# Source: the OligoGym collection
# Tests used:
# Assay in all cases: pooled miR-30 sensor sort-seq; sequence = guide strand
# Conditions in all cases: shRNA
# [1] = target: REPS2
# [2] = target: RDH8
# [3] = target: RELA
# [4] = target: RECQL4
# [5] = target: RET
# [6] = target: RGS9
# [7] = target: RHBDL3
# [8] = target: RHOF
# [9] = target: RHOH
# Note: reference of the scale not given here.
sequence,measurement,setting,value
TAAATATGGAATCTGAACCTTA,sensor-assay potency score (higher = more potent),[1],-0.238
TACAGCTGAGACACTGGGCCAC,sensor-assay potency score (higher = more potent),[2],0.00741
TTCTGCATGGCAGCAAGGCTGA,sensor-assay potency score (higher = more potent),[2],-1.12
TTGAGCGTGGTCAGCGGCGAGT,sensor-assay potency score (higher = more potent),[2],-1.34
ATCACTGCACACGTCCAGCTGG,sensor-assay potency score (higher = more potent),[2],-0.715
TTTTCTGGTCTGAATTTCCTAC,sensor-assay potency score (higher = more potent),[1],-0.484
TAGCCATTGATCTTGATGGTGG,sensor-assay potency score (higher = more potent),[3],-0.637
ATCGTTGAAGATGACACCCTGC,sensor-assay potency score (higher = more potent),[2],0.0457
TAGCGGATGTTGGTCTGTCGGC,sensor-assay potency score (higher = more potent),[2],-1.33
TTCAGGAAACAAGACTCCTTGG,sensor-assay potency score (higher = more potent),[4],-0.807
TTATCCTCATCGTCCATTCTTT,sensor-assay potency score (higher = more potent),[1],-0.725
TTGAAAACGTTTGCCTTGCAGC,sensor-assay potency score (higher = more potent),[4],-0.47
TTGGTGTCAAAGACATTCTGCA,sensor-assay potency score (higher = more potent),[2],0.0313
TAGCACAGCAAAGTCTCGATGG,sensor-assay potency score (higher = more potent),[4],-0.495
TTGGGGACAGAAGCTGAGCTGC,sensor-assay potency score (higher = more potent),[3],-1.1
TTTCTGCACCTTGTCACACAGT,sensor-assay potency score (higher = more potent),[3],-0.991
TAGAGTGGCAGCACGGTGGGGT,sensor-assay potency score (higher = more potent),[4],0.669
TTTCTTCCGCCACTTCTGCTTC,sensor-assay potency score (higher = more potent),[4],-1.04
TTGACGAGACGGACAGCTCCGA,sensor-assay potency score (higher = more potent),[2],-0.0536
TTTCCTACAAGCTCGTGGGGGT,sensor-assay potency score (higher = more potent),[3],-0.0432
TTGAAGGCCAAGGTTGAGGAGG,sensor-assay potency score (higher = more potent),[2],-0.704
TCGAGTCGAGCTGATGACGTTG,sensor-assay potency score (higher = more potent),[2],-0.883
TTGTGGTGAAGGAACCAGTGGC,sensor-assay potency score (higher = more potent),[4],0.104
TTGGATATCTTGGAAACCCAGT,sensor-assay potency score (higher = more potent),[5],-0.723
TAGAGTTTGTTTTCAATCCATG,sensor-assay potency score (higher = more potent),[5],-0.723
TGACTTTGGACTGATCTCCATA,sensor-assay potency score (higher = more potent),[6],-0.742
TATCTGTCTGCTTTGTTCCTCT,sensor-assay potency score (higher = more potent),[6],-0.0404
TAGCTGTCATAGTACCACTTGC,sensor-assay potency score (higher = more potent),[7],-0.706
TTTTTGACAGCAACGACTGTTT,sensor-assay potency score (higher = more potent),[6],-0.217
TTTACCTTGACTTCATTCGGAT,sensor-assay potency score (higher = more potent),[6],0.0975
TGTCATAGTACCACTTGCGGTC,sensor-assay potency score (higher = more potent),[7],-0.531
TAGCAGATGAGCACGAGGTGGG,sensor-assay potency score (higher = more potent),[8],0.0207
TAATGTAGCCTGTGTTCCCAGG,sensor-assay potency score (higher = more potent),[7],-0.768
AAGCGCACCAACAGAGAGGTTT,sensor-assay potency score (higher = more potent),[9],-0.535
AAATCCACCACAGTGACTGGTC,sensor-assay potency score (higher = more potent),[7],0.238
TTGAACTGGCACTTCATGCCTG,sensor-assay potency score (higher = more potent),[7],0.341
ATCCGCAGCAGCTTGAACTGGC,sensor-assay potency score (higher = more potent),[7],-0.0826
TGAACTGGCACTTCATGCCTGA,sensor-assay potency score (higher = more potent),[7],0.0699
TACTTCTCGAACACCGATGGGG,sensor-assay potency score (higher = more potent),[8],0.0393
TAGTCTTCTTGCCCGGCCGTGT,sensor-assay potency score (higher = more potent),[8],-1.09
TTCCTTTTCATATTCTTCCAAA,sensor-assay potency score (higher = more potent),[6],-0.756
TAGAGAGCAGCTCGGATCTGTT,sensor-assay potency score (higher = more potent),[8],-0.736
AAACTGATCAAACAGGACTTTC,sensor-assay potency score (higher = more potent),[7],-1.76
TTCCTCAGGTCTGTCTTGCAGC,sensor-assay potency score (higher = more potent),[8],-0.598
AAACTTGGCGGAACATTCCAGG,sensor-assay potency score (higher = more potent),[8],-0.805
TTGCTGCCAACGGTCACGCTGG,sensor-assay potency score (higher = more potent),[8],-0.873
TTGCCTGTGCTAATGTAGCCTG,sensor-assay potency score (higher = more potent),[7],-0.542
TAGGCTGACAAAATCCTGGTAG,sensor-assay potency score (higher = more potent),[7],0.858
TGATCAAACAGGACTTTCCAGT,sensor-assay potency score (higher = more potent),[7],-0.423
TTAGGCTGACAAAATCCTGGTA,sensor-assay potency score (higher = more potent),[7],0.00913
TTGAGAATGAGATTCTTGGGGT,sensor-assay potency score (higher = more potent),[6],0.816
TTGTTTCTTGACTTCATTCGGA,sensor-assay potency score (higher = more potent),[6],0.389
TTGCCATCTATGTTGATCCAGC,sensor-assay potency score (higher = more potent),[6],-0.689
TTGCAGAACATCACTTCCTGTC,sensor-assay potency score (higher = more potent),[6],0.603
TTCAGCTCCTTCCTGCCCGGAC,sensor-assay potency score (higher = more potent),[8],-0.816
TCCGGGAAGGTCTCGGAGGTGA,sensor-assay potency score (higher = more potent),[9],-1.75
TTGATGAGGACGTTGTCGTAGC,sensor-assay potency score (higher = more potent),[8],0.173
TCCAGGTAGAGAGCAGCTCGGA,sensor-assay potency score (higher = more potent),[8],-1.54
TGTGTTCTCGTACACTGTGGGC,sensor-assay potency score (higher = more potent),[9],-1.21
ATGAGCAGCGAGGTCTTGCCGC,sensor-assay potency score (higher = more potent),[8],-1.07
